Screening results as filed in PubChem.
Hits are enriched below; roughly 21% of the tested compounds scored in any of these assays.
Pf growth 96h – P. falciparum growth inhibition at 96 hour, primary screen for plastid delayed-death inhibitors; P. falciparum luciferase reporter growth, 96 h; Potency, µM (highest dose often 28.7 µM), for the others: at the highest dose activity change, negative = inhibition, actives largely listed as inhibitors; 320,000 tested, 6.9% active; also: potency is read from the fitted curve at half-maximal effect; % is scaled to controls: 0 for no effect and ±100 for the full control effect
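Luminescence readout: decreased luciferase signal marks inhibited growth of reporter-expressing P. falciparum in infected red cells (2% hematocrit, 0.05% parasitemia final), exposed to compound two generations (96 h, 37 C, 5% CO2).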
Cycloheximide cs – counter-screen hit for Shiga toxin inhibitors, cycloheximide. cell reporter, cycloheximide protein synthesis inhibition counterscreen. max response, %. 300,000 tested, 12% active; in the data active = max response mostly above about 13%, no sharp cut-off; inactive = mostly below about 14%; also: read at 38.3 µM for the half of the compounds with a filed dose; 0% is about no effect
NS1 inh – influenza NS1 inhibition; Potency, µM (series often up to 46.1 µM), without a hit: at the top dose activity, positive = more growth; 270,000 tested, 0.4% active; AID 2326; calls by dose curve; also: potency is read from the fitted curve at half-maximal effect; actives are rising curves; nearly all actives have a fitted effect of over 50% in size
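Recovery from NS1-induced slow growth read by OD600 in budding yeast switched to galactose assay medium (pH 6.0, -URA) at 1:100 dilution. Compound 23 nl per well; the matching strain lacking NS1 serves as control.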
Pf growth 48h – P. falciparum growth inhibition at 48 hours (one generation); P. falciparum luciferase growth in erythrocytes, 48 h; Potency, µM (titrated, usually from 28.7 µM), inactives show at the top dose activity change, negative = inhibition, hits mostly inhibitors; 310,000 tested, 5.9% active; also: potency is read from the fitted curve at half-maximal effect; % is scaled to controls: 0 for no effect and ±100 for the full control effect
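First compound was added to culture medium, then infected red cells at 0.1% parasitemia and 2% hematocrit (final). After incubation at 37 C under 5% CO2, luciferase detection reagent was dispensed and light output recorded.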
Shiga toxin inh – blocks Shiga toxin action in Vero cells; Vero cells, Shiga toxin protein synthesis inhibition reporter; inhibition, % at 38.7 µM; 290,000 tested, 9.2% active; in the data active = inhibition mostly above about 28%, no sharp cut-off; inactive = mostly below about 43%; also: 0% is about no effect
Giardia FBPA inh – inhibitors of Giardia lamblia fructose-1,6-bisphosphate aldolase; A8B2U2; purified Giardia FBPA; Potency, µM (doses to about 59.6 µM), inactives show at the top dose activity, negative = inhibition, actives largely listed as inhibitors; 290,000 tested, 0.71% active; AID 2451; also: potency is read from the fitted curve at half-maximal effect; % is scaled to controls: 0 for no effect and ±100 for the full control effect; nearly all actives have a fitted effect of over 55% in size
Target sequence (A8B2U2 whole entry, looked up): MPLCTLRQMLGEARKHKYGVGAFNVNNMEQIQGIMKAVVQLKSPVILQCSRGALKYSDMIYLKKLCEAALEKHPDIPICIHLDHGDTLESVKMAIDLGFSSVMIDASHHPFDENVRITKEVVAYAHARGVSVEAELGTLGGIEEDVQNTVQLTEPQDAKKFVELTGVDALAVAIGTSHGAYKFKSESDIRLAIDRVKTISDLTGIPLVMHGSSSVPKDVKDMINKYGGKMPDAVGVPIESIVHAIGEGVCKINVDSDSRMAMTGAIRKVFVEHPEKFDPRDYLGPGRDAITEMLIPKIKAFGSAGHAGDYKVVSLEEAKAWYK
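Giardia FBPA (40 nM reagent) was preincubated 10 min at RT with compound (up to 57.5 uM final), then substrate plus GAPDH/TPI/NAD/arsenate coupling system with diaphorase/resazurin was added; resorufin fluorescence (525/598 nm) was read after 20 min.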
Active calls of the source: *; [ ] = another dose, or the depositor's remark. Unless noted, calls follow the shape of the dose curve; as a rule, active = well fitted curve in the direction sought with a large enough effect; inconclusive = small, poorly fitted or top-dose-only effect, or another doubt; inactive = no such curve, though single readings can be large; an effect the other way counts as inactive or inconclusive.

`COCCNC(=O)C(c1ccc(Cl)cc1)N(CCOC)C(=O)CCC(=O)Nc1ccccn1` (stereo unspecified) gave Pf growth 96h 5%, Cycloheximide cs -4, NS1 inh 2%, Pf growth 48h 29% and Shiga toxin inh -5.
For CCOc1cc(CNc2ccc(N(C)C)cc2)cc(Br)c1OCC(=O)NC(C)(C)C the results were Pf growth 96h inconclusive, Cycloheximide cs 36*, NS1 inh -19%, Pf growth 48h 0.66µM*, Shiga toxin inh 38* and Giardia FBPA inh 5µM*.
Screening CN(C)S(=O)(=O)c1cccc(NC(=S)Nc2cccc3cnccc23)c1 returned Pf growth 96h 3.7µM*, Cycloheximide cs 8, NS1 inh -7%, Pf growth 48h 6.6µM*, Shiga toxin inh 17 and Giardia FBPA inh 2.5µM*.
For O=C(Nc1cccc(S(=O)(=O)N2CCOCC2)c1)C1CCCN(C(=O)c2ccc(Cl)cc2)C1 (stereo unspecified) the results were Pf growth 96h 10µM*, Cycloheximide cs -3, NS1 inh -11%, Pf growth 48h inconclusive, Shiga toxin inh -3 and Giardia FBPA inh 2%.
N#C/C(C(=O)N1CCCCC1)=C1/N=C(NC(=O)c2ccc(F)cc2)c2ccccc21 was read as Pf growth 96h -18%, Cycloheximide cs 1, NS1 inh -3%, Pf growth 48h 8%, Shiga toxin inh -2 and Giardia FBPA inh -8%.
Screening COc1ccc(-c2c([C@H]3[C@H]4C=CC[C@@H](C)[C@@H]4C(=O)N3Cc3ccccc3)ccc3ccccc23)cc1 returned Pf growth 96h 9.3µM*, Cycloheximide cs 0, NS1 inh -4%, Pf growth 48h 7.4µM*, Shiga toxin inh -3 and Giardia FBPA inh 2%.
`O=c1oc2cc(O)ccc2cc1-c1nc2c(s1)CCc1ccccc1-2` gave Pf growth 96h 9.3µM*, Cycloheximide cs 2, NS1 inh 18%, Pf growth 48h -8%, Shiga toxin inh -7 and Giardia FBPA inh inconclusive.
For CN1C(=O)[C@@H]2C[C@@]3([C@@]45C[C@H]6C(=O)N(C)[C@@H](Cc7ccccc7)C(=O)N6[C@@H]4Nc4ccccc45)c4ccccc4N[C@H]3N2C(=O)[C@@H]1Cc1ccccc1 the results were Pf growth 96h inconclusive and Pf growth 48h 12µM*.
`O=C(CSc1ncccn1)NCc1cccc(Cl)c1` gave Pf growth 96h 285%, Cycloheximide cs 42*, Pf growth 48h 76%, Shiga toxin inh 95* and Giardia FBPA inh -24%.
Screening COc1ccc(CNC(=O)CNC(=O)c2cccs2)c(OC)c1 returned Pf growth 96h 22%, Cycloheximide cs 1, NS1 inh 10%, Pf growth 48h 47% and Shiga toxin inh 15.
COc1cc(C(=O)O[C@@H]2CC3CC[C@]2(C)C3(C)C)ccc1O was read as Cycloheximide cs 23, Shiga toxin inh 29* and Giardia FBPA inh -6%.
Screening CCN(C)C(=O)Oc1cccc([C@H](C)N(C)C)c1 returned Pf growth 96h -2% and Pf growth 48h -3%.
For COc1cc(C2c3[nH]c4ccccc4c3CC3C(=O)N4C(Cc5c([nH]c6ccccc56)C4c4cc(OC)c(OC)c(OC)c4)C(=O)N32)cc(OC)c1OC (stereo unspecified) the results were Giardia FBPA inh -2%[12.9 µM].
For COC(=O)CNC(=O)[C@@]1(Cc2ccccc2)C=C[C@@H](C)N1C(=O)c1ccccc1 the results were Giardia FBPA inh 1%.
`O=[N+]([O-])c1ccc(C2CC(c3ccccc3)=Nc3ccccc3S2)cc1` (stereo unspecified) gave Pf growth 96h 3%, Cycloheximide cs 57*, NS1 inh -52%, Pf growth 48h inconclusive, Shiga toxin inh 67* and Giardia FBPA inh inconclusive.
Screening CNC(=S)NNC(=O)c1ccccc1F returned Pf growth 96h 21%, Cycloheximide cs -5, Pf growth 48h 9%, Shiga toxin inh 43 and Giardia FBPA inh -18%.
Screening COC(=O)c1ccc(COc2ccc(/C=N/Nc3cccc(C(=O)O)c3)cc2)cc1 returned Pf growth 96h inactive, Cycloheximide cs 84*, NS1 inh -5%, Pf growth 48h 413%, Shiga toxin inh 109* and Giardia FBPA inh 4%.
Cc1nn(-c2ccccc2)c(C)c1C(=O)NCc1ccc(F)cc1 was read as Pf growth 96h 12%, Cycloheximide cs 0, NS1 inh -10%, Pf growth 48h -8%, Shiga toxin inh -3 and Giardia FBPA inh 7%.
Screening CCc1nnc(NC(=O)C2CC(=O)N(Cc3ccco3)C2)s1 (stereo unspecified) returned Pf growth 96h 5%, Cycloheximide cs 1, NS1 inh 1%, Pf growth 48h 6%, Shiga toxin inh -5 and Giardia FBPA inh 10%.
